A selection: hits, their analogues and other compounds. The true share with any hit is near 12%.
BAZ2B block – inhibitors of human BAZ2B bromodomain. AID 504333. Potency, µM (titrated, usually from 114 µM), without a hit: at the highest dose activity change, negative = inhibition, hits mostly inhibitors. 360,000 tested, 4.4% active. Q9UIF8. AlphaScreen BAZ2B-H3K14Ac peptide displacement; further: on the % scale 0 is the no-effect control and ±100 the full control effect; nearly all actives have a fitted effect of over 60% in size
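Multi-concentration screen (max 110 uM) measuring displacement of acetylated histone H3 peptide from BAZ2B by AlphaScreen, using 50 nM protein, 50 nM peptide and 10 ug/mL streptavidin donor plus Ni-chelate acceptor beads.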
JMJD2A Tudor inh – blocks the human JMJD2A Tudor domain. AlphaScreen JMJD2A-Tudor / H3K4me3 peptide binding. Potency, µM (doses to about 114 µM), inactives show at the highest dose activity change, negative = inhibition, most hits filed as inhibitors. 390,000 tested, 4.4% active. AID 504339; further: on the % scale 0 is the no-effect control and ±100 the full control effect; nearly all actives have a fitted effect of over 50% in size
HP1b chromo inh – HP1-beta chromodomain-methylated histone interaction inhibition | P83916 | 390,000 tested, 0.56% active | AlphaScreen HP1-beta / biotin-H3K9me3 peptide binding | AID 540317 | Potency, µM (highest dose often 114 µM), for the others: top-dose activity change, negative = inhibition, hits mostly inhibitors; further: nearly all actives have a fitted effect of over 70% in size
Target sequence (P83916 whole entry, looked up): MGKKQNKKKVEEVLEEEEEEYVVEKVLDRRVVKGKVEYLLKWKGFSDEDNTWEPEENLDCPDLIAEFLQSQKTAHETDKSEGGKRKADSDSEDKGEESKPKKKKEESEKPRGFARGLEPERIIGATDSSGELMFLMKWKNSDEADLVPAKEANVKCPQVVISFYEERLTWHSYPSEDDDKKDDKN
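HP1-beta protein (50 nM final) preincubated 30 min at room temperature with biotinylated H3(1-18)K9me3 peptide (50 nM) in PBS pH 7.4, 0.01% Tween-20, then compound added for 30 min. AlphaScreen streptavidin donor/nickel chelate acceptor beads (10 ug/mL final), 30 min dark, luminescence read.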
L3MBTL1 inh – inhibitors of human L3MBTL1 | 230,000 tested, 0.66% active | AlphaScreen L3MBTL1–H3K9me1 peptide binding | Potency, µM (top dose mostly 57.1 µM), without a hit: top-dose activity, negative = inhibition, usual class: inhibitors | Q9Y468; further: on the % scale 0 is the no-effect control and ±100 the full control effect; nearly all actives have a fitted effect of over 60% in size
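L3MBTL1 (50 nM) pre-complexed 30 min with biotinylated H3(1-15)K9me1 peptide (75 nM), then compounds added for 30 min at room temperature; AlphaScreen streptavidin donor/nickel chelate acceptor beads (10 ug/mL final) read after 30 min dark incubation.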
G9a block – blocks human histone lysine methyltransferase G9a. Q96KQ7. G9a H3K9 monomethylation, AlphaScreen, 2 h. Potency, µM (series often up to 102 µM), inactives show at the highest dose activity, negative = inhibition, actives largely listed as inhibitors. 350,000 tested, 8.8% active; further: on the % scale 0 is the no-effect control and ±100 the full control effect; nearly all actives have a fitted effect of over 75% in size
Target sequence (Q96KQ7 913-1193 limits assumed): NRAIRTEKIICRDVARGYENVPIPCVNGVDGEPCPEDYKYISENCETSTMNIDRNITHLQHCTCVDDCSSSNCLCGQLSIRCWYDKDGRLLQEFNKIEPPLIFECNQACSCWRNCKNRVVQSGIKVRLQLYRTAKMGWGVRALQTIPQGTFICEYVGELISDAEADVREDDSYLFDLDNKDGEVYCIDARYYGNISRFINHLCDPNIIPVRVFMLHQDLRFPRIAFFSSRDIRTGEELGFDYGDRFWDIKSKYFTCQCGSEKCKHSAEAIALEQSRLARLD
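Enzyme 20 nM + cpd, 15 min RT; add b-H3K9 pep 500 nM / SAM 20 uM; 2 h RT; anti-H3K9me1 Ab 0.5 ug/mL + SA donor / anti-rabbit acceptor beads 20 ug/mL each, 10 min; AlphaScreen read.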
Sfp PPTase inh – inhibitors of Bacillus subtilis Sfp phosphopantetheinyl transferase; Q9F4F7; Biochemical Sfp PPTase activity, qHTS; AID 1490; Potency, µM, inactives show largest response in the series, negative = inhibition, hits mostly inhibitors; 310,000 tested, 3.5% active;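 further: the enzyme is Sfp with the accession as filed and its product quenches rhodamine fluorescence; 0% = enzyme reaction without inhibitor and -100% = no enzyme wells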
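Fluorescence-quenching assay: 15 nM Sfp-PPTase preincubated 15 min at room temperature with compound, then 5 uM rhodamine-CoA and 12.5 uM BHQ-2-labelled YbbR peptide added. Fluorescence (ex 525/em 598 nm) read at start and after 30 min; difference gives rate.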
The depositor's hits bear a star; ? = inconclusive; / = not tested or not shown; ! = a repeat was not active; [ ] = dose if it differs, or a comment. The call rests on the fitted dose curve; in most records, active means well fitted curve in the direction sought with a large enough effect; inconclusive means small, poorly fitted or top-dose-only effect, or another doubt; inactive means no such curve, though single readings can be large; an effect the other way counts as inactive or inconclusive. Potency means the concentration at half of the fitted maximal effect.

SMILES	BAZ2B block	JMJD2A Tudor inh	HP1b chromo inh	L3MBTL1 inh	G9a block	Sfp PPTase inh
Cc1cc(C(=O)Nc2ccc(Br)cc2)cs1	56µM*	12%	51%	/	79µM*	12%
O=C(/C=C/Nc1ccc(S(=O)(=O)Nc2ncccn2)cc1)c1ccc2ccccc2c1	-4%	-12%	13%	3%	6%	12%
Cc1cccc(OCc2nnc(SCC(=O)Nc3nccs3)o2)c1	79µM*	-32%	44%	-15%	7%	30%
C/C=C/c1ccc(OCC(O)CN2CCCCC2CC)c(OC)c1 (stereo not drawn)	56µM*	3.5µM*	?	-11%	22µM*	0%
O=C(O)c1cc(S(=O)(=O)NC(Cc2c[nH]c3ccccc23)C(=O)O)ccc1Cl (stereo not drawn)	-36%	-11%	39%	/	45µM*	-16%
O=C(c1cccs1)N(Cc1cccnc1)c1nc2ccc(F)cc2s1	-3%	-9%	36%	/	-13%[59 µM]	/
CCCCNC(=O)Nc1ccccc1C(=O)NCCC	-3%	-9%	25%	?	17%[59 µM]	7%
N#Cc1ccc(CSc2nnc3[nH]c(=O)cc(N)n23)cc1	-22%	2%	16%	-7%	22µM*	-8%
COc1ccc(-c2cn3c(C)c(C(=O)Nc4cccc(C)n4)sc3n2)cc1	-9%	-21%	4%	8%	10µM*	40µM*
CCCCC(CC)C(=O)Nc1ccc(C)c(O)c1 (stereo not drawn)	-5%	50µM*	-13%	5%	/	16%
N#CC1(NC(=O)COC(=O)c2ccccc2[N+](=O)[O-])CCCCC1	-3%	-13%	12%	-2%	10%[0.501 µM]	/
COc1ccc(-c2sc3ccccc3c2C#Cc2cncn2C)cc1	/	?	-1%	-20%	/	/
CN1C(=S)SC(N(O)C(=O)Nc2cccc3ccccc23)C1(C)C (stereo not drawn)	-4%	-24%	-7%	-7%	45µM*	-17%
CCN(CC)C(=O)Cn1c(=O)n(-c2ccc(Cl)cc2)c(=O)c2c3c(sc21)CCCCC3	-2%	-9%	23%	/	8%[59 µM]	/
COc1cc(CO)cc(Br)c1OCC(=O)O	-4%	?	30%	/	50µM*	-3%
COC(=O)N1CCC[C@@]2(CCN(C(=O)Nc3cccc(F)c3)C2)C1	/	/	/	/	1%[12.7 µM]	19%
O=C(NCc1n[nH]c(=S)n1-c1ccc(Cl)c(Cl)c1)c1ccco1	-8%	50µM*	18%	/	8%[12.7 µM]	-12%
N#CCCn1cc(C(=O)Nc2ccc(C(=O)O)cc2)c(-c2cccs2)n1	-6%	16µM*	18%	15%	11%[59 µM]	-4%
COc1ccc(NC(=O)c2cc(-c3ccc(C)o3)nc3ccccc23)c(OC)c1	/	?	14%	/	/	/
CC(C)(C)OC(=O)N1CCC(c2c(C(=O)N3CCCCC3)cnn2-c2ccc(F)cc2)CC1	5%[57.1 µM]	-14%	9%	/	-7%[59 µM]	/
CC(=O)c1cccc(NC(=O)C2CCN(S(=O)(=O)c3ccc4c(c3)oc(=O)n4C)CC2)c1	-4%	-15%	27%	/	?	/
COc1ccc(-c2nc(NC(=O)c3ccccc3)sc2-c2ccc([N+](=O)[O-])cc2)cc1	-2%[57.1 µM]	-32%	4%	0%	19%	12%
Nc1ccc(N2CCN(c3ccc(Cl)c(Cl)c3)CC2)cc1	14µM*	45µM*	18µM*	?	?	-16%
CC(=O)N(/N=C1/C(=O)Nc2ccccc21)c1ccccc1	-37%	?	?	/	14µM*	-19%
CCC1S/C(=N/C(=O)NC2CCCCC2)NC1=O (stereo not drawn)	-2%	-9%	33%	7%	4%[59 µM]	10%
SMILES	BAZ2B block	JMJD2A Tudor inh	HP1b chromo inh	L3MBTL1 inh	G9a block	Sfp PPTase inh
C/C(N)=C(/C#N)C(=O)COC(=O)COc1ccc(Cl)cc1C	-5%	-15%	5%	/	50µM*	14%
O=C(C1=C(c2ccccc2)C(=O)c2ccccc2C1=O)c1ccccc1	13µM*	22µM*	?	?	35µM*	-9%
COc1ccc(C(=O)NCc2nnc(SCC(=O)N3CCCCC3)o2)cc1OC	-17%	3%	32%	/	79µM*	-13%
CC(=O)Nc1ccc(C(=O)CSc2nnnn2C)cc1	-1%	2%	54%	/	9%[59 µM]	-3%
CCc1ccc(S(=O)(=O)c2nnn3c2nc(N(C)Cc2ccccc2)c2cc(Cl)ccc23)cc1	7%	17%	39%	/	7%[59 µM]	/
O=C(N/N=C/c1cccn1-c1ccc([N+](=O)[O-])cc1)C(O)c1ccccc1 (stereo not drawn)	?	?	-14%	-4%	45µM*	18µM*
COc1ccc(-c2cc(C(F)(F)F)nc(SCC(=O)N3CCCCC3)n2)cc1	9%	-8%	44%	/	12%[59 µM]	/
COc1ccc(C2Nc3ccccc3C(=O)N2Cc2ccccc2)cc1COc1ccccc1OC (stereo not drawn)	/	-21%	/	/	/	/
COc1ccc(-c2cc(C(=O)N3CCCCCC3)c3ccccc3n2)c(OC)c1	-34%	-28%	18%	/	40µM*	40µM*
COc1ccc(CCNC(=O)c2ccc3c(c2)N(Cc2ccc(F)cc2)C(=O)c2ccccc2S3(=O)=O)cc1OC	-10%	-16%	20%	/	-12%[59 µM]	/
COc1ccc(C(=O)C2C(=O)C(=O)N(Cc3ccco3)C2c2cccs2)cc1 (stereo not drawn)	/	-20%[57.1 µM]	-16%[57 µM]	/	/	/
N#Cc1ccc(OCC(=O)Nc2cc(S(=O)(=O)N3CCOCC3)ccc2N2CCOCC2)cc1	-7%	0%	16%	-7%	71µM*	14%
Cc1cccc(NC(=O)c2ccccn2)c1C	-4%	7.9µM*	8%	3%	?	3%
O=C(Nc1ccccc1NC(=O)c1ccco1)c1ccccc1	0%	-6%	2%	/	-8%[59 µM]	20%
Cc1ccc(C)c(N2CCN(c3nc4ccccc4c4nc(-c5cccnc5)nn34)CC2)c1	-1%	-11%	38%	/	3%[59 µM]	/
Cc1c(C)n(CCCN(C)C)c2ncnc(NCc3ccccc3)c12	-21%	?	-8%	/	79µM*	1%
CCOc1ccc(NC(=O)c2c(NCc3sccc3C)sc3c2CCCCC3)cc1	-38%	?	-22%	/	8.9µM*	/
CCOC(=O)COc1ccc2c(=O)cc(-c3ccccc3)oc2c1	2%	-9%	30%	9%	/	7%
Cc1ccc(CNC(=O)c2ccc(CSCc3ccc(C)cc3)o2)cc1	29%	32µM*	33%	/	10%[59 µM]	/
CN1CCN(C(=S)Nc2cc([N+](=O)[O-])ccc2Cl)CC1	-28%	?	-4%	-4%	3.2µM*	-29%
CN[C@H]1[C@@H](O)[C@@H](NC)[C@@H]2O[C@@]3(O)C(=O)C[C@@H](C)O[C@H]3O[C@H]2[C@H]1O	/	/	/	/	32%[21.5 µM]	8%

Assay outcomes deposited in PubChem BioAssay by National Center for Advancing Translational Sciences (NCATS).
